# Test results: the supplement of paper PMC6555819
# How the values were obtained:
# Assay in all cases: PBM binding z-score (relative to random genomic background probes); higher = stronger binding; sequences stand for … in GC…GCGATTGACAGCGTAGAATGAAGG
# [1] = test system: FXR:RXRa (NR concentration 270 nM, RXRa partner concentration 90 nM)
# Outline: (§1)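 Binding buffer was PBS pH 7.4 with 2% milk, 0.02% Triton X-100, 1 mM DTT, 0.2 mg/mL BSA and 0.4 mg/ml salmon testes DNA. In it, ligand-free nuclear receptor dimers were incubated 1 h on custom Agilent 4×180K protein-binding microarrays carrying double-stranded probes. Antibodies against each partner (one per run) detected binding, and z-scores were calculated against random background probes after regression normalization of scanned fluorescence.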
# [2] = test system: LXRa:RXRa (NR concentration 270 nM, RXRa partner concentration 90 nM)
# Outline: as §1
# [3] = test system: LXRa homodimer (NR concentration 270 nM)
# Outline: as §1
# [4] = test system: LXRb:RXRa (NR concentration 270 nM, RXRa partner concentration 90 nM)
# Outline: as §1
# [5] = test system: LXRb homodimer (NR concentration 270 nM)
# Outline: as §1
# [6] = test system: PPARa:RXRa (NR concentration 270 nM, RXRa partner concentration 90 nM)
# Outline: as §1
# [7] = test system: PPARg:RXRa (NR concentration 180 nM, RXRa partner concentration 90 nM)
# Outline: as §1
# [8] = test system: PPARg:RXRa 270nM:90nM, anti-RXR (NR concentration 270 nM, RXRa partner concentration 90 nM)
# Outline: as §1
# [9] = test system: PPARg:RXRa 30nM:10nM, anti-RXR (NR concentration 30 nM, RXRa partner concentration 10 nM)
# Outline: as §1
# [10] = test system: PPARg:RXRa 90nM:30nM, anti-RXR (NR concentration 90 nM, RXRa partner concentration 30 nM)
# Outline: as §1
Sequence,PBM binding z-score [1],PBM binding z-score [2],PBM binding z-score [3],PBM binding z-score [4],PBM binding z-score [5],PBM binding z-score [6],PBM binding z-score [7],PBM binding z-score [8],PBM binding z-score [9],PBM binding z-score [10]
CCTACTGGGCCAAAAAGGTCATAGATGCCGATAA,3.54,4.14,2.44,4.1,-0.00458,5.14,3.89,4.29,1.84,3.55
CGTCACAGTTCAAGGTAACGTAACAGAAAGCAGC,2.2,1.91,0.443,1.52,0.237,2.46,1.29,1.19,0.243,0.61
GCATATAGGTAATACAAGGTGAAAGTCCGATTGT,2.2,2.59,0.161,0.649,-0.271,1.68,1.37,1.36,0.636,0.931
CGTCCAGGGTCAAGGTCAGTGAAAGAGACTCGAA,7.27,4.72,0.165,4.58,-0.131,6.04,6.91,6.41,3.27,5.71
GATACAGGGTCAGCTAGAGGCCAGAGGATGGAAA,4.5,3.02,-0.423,2.39,-0.64,4.54,3.7,3.5,1.02,2.16
TCTGCTAGGGCAGTTGGTCAGCTAACGAGCTGCC,-0.253,-0.634,-0.708,-0.857,-0.624,-0.359,-0.953,0.135,0.729,0.414
TCGAGTAGGTTAGGCGCATTCAGAATGGCGTCGA,-0.434,-0.29,-0.682,-0.547,-1.16,0.216,-0.326,0.786,0.835,0.489
ACTCGGAGGACAAAGCTCAGAGCTACGCCAGTGA,-0.419,-0.663,-0.768,-1.06,-0.958,-0.608,0.401,-0.00696,-0.67,-0.314
ACTATTGGTTGACTTAGGGCAACCGATACGACGC,0.0585,0.381,-0.0343,0.201,0.546,0.0767,0.718,0.153,0.181,0.103
GCTTGTAGATCAAGGTTAAGAATGACTAAGCTAA,0.096,0.324,-0.618,0.368,-0.604,1.37,1.3,1.95,0.416,1.72
ATCTCTAGGTAAAAGTTCTGTGAATCCCGAGGAT,0.0905,0.216,0.111,-0.143,0.463,1.52,2.62,3.93,2.04,4.05
CAACCTAGGTCAAGAGGTCAAAGTCCGCTTCCCG,6.93,6.34,6.16,5.73,1.82,5.97,7.35,6.76,3.67,5.86
TCGAGTAGGTTACCAATGGGGCATTCGGCTTTCT,-0.107,1.22,-0.464,0.357,-0.96,0.808,0.00688,0.931,0.855,0.717
TCATATAGGTGATACAGGTGAAAGTCGGCATCTA,0.938,1.04,0.153,0.984,-0.0198,2.33,1.96,2.94,3.85,3.55
ATCTCTAGGTAACCAAGTACAGTGAATGCCGAAC,0.125,0.246,0.247,0.353,0.673,0.645,0.752,0.425,0.0273,0.341
CGTCCAAGGTCAATGCTAGGTCATTGAAAGCATT,7.16,6.36,5.55,4.79,1.21,5.28,4.04,4.94,1.89,3.66
CCTACTGGGACATTCAGAGGTCATTGATCATATG,3.08,4.71,7.13,4.05,1.06,3.74,2.3,3.13,0.845,2.31
TGAATGAGGTTATAAGGTCAGGGAACGTTGCAAA,5.12,4.24,0.615,3.38,0.153,5.17,5.07,5.43,2.33,4.46
ATCGAAAGGTCGACGAGGTGAGTATCCACCGTTT,3.97,3.28,-0.0498,2.63,0.248,4.28,2.41,3.45,0.781,2.21
TCATATAGGTAAAAGGTGAAAGCCGGTGTGGTAA,1.71,2.07,0.0111,1.77,-0.0293,5.73,8.8,8.59,8.83,9.1
TCTATTAGTTGAAGGGCAACCTACGAGTCCGTTT,0.82,0.87,0.394,0.789,0.451,0.702,0.121,1.88,3.44,2.53
ATATGTAGGTTAGCTGGGGTCATGCAGACTAGGC,4.32,5.63,1.92,4.51,0.764,5.44,6.19,5.5,3.22,5.13
AGTCAAAGTACAGGACGAGGTAACGTAAAGCACG,0.0471,-0.247,0.0589,-0.158,-0.441,-0.0272,0.99,0.138,0.254,0.0519
